# Measurements taken from publication PMC12040169 (PLOS Biology, 2025).
# Tested on: T1, CTL2-GFP (C. trachomatis L2/434/Bu, GFP-expressing)
# T1 construct: L2/434/Bu, GFP-expressing
# Parameters: species or system HeLa; Intracellular C. trachomatis growth in HeLa cells, bulk GFP fluorescence relative to DMSO
# Details: bulk GFP, single well; 28.5 h, 10 µM; inhibitor
# Protocol: MICs were calculated as described above.
row,SMILES,% of control remaining [%]
1,O=C(c1cccc(S(=O)(=O)F)c1)N1CCCCC1 [CBK074224],100.074
2,CCOC(=O)CC(C)(O)P(=O)(OC)OC (stereo not drawn) [CBK261287],100
3,S=P(Oc1ccccc1)(Oc1ccccc1)Oc1ccccc1 [CBK260987],100
